Laboratory results: article PMC7862700, “An all-to-all approach to the identification of sequence-specific readers for epigenetic DNA modifications on cytosine”

Key:
Assay in all cases: DAPPL (digital affinity profiling via proximity ligation, sequencing); 10 mM Tris-HCl pH 7.5, 50 mM NaCl, 1 mM DTT, 4% glycerol, room temperature, 30 min; GST-TFs on glutathione beads, 16-mer random dsDNA library, 0.1% formaldehyde crosslink after washing; high values mean tight binding
Details in all cases: protein: recombinant; tags: N-terminal GST; dsDNA, one strand shown
ERF = molecular target: T1, ERF (Homo sapiens, UniProt P50548 1-548)
T1 sequence: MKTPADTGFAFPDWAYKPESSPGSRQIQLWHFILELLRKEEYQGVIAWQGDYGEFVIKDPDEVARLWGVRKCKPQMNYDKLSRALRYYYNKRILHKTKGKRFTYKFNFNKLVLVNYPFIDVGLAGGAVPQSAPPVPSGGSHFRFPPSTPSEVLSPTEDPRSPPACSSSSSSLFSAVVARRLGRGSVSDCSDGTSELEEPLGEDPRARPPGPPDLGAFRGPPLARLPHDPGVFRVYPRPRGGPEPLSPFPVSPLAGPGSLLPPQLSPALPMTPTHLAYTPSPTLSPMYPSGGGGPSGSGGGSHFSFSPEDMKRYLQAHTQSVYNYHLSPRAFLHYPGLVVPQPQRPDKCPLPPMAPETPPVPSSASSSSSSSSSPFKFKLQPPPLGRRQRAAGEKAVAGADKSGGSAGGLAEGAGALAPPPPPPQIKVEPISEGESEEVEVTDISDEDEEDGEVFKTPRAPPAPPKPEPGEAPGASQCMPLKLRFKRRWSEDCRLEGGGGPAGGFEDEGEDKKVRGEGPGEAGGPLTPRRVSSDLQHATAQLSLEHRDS
Method in brief: (§1)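 Binding signal is each hexamer's read frequency for a factor divided by its frequency in the tag-only sample. The factors were GST-fused human transcription factors from yeast, captured on glutathione beads, DNA-barcoded and pooled with that sample. Pools were incubated with 200 nmole of a random double-stranded 16-mer DNA library in Tris/NaCl/DTT/glycerol buffer at room temperature for 30 min, then washed, crosslinked with 0.1% formaldehyde, proximity-ligated with BsaI/T4 ligase (1 h, 37 °C), PCR-amplified and sequenced on an Illumina NextSeq500.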

ETV3L = molecular target: T2, ETV3L (Homo sapiens, UniProt Q6ZN32 1-361)
T2 sequence: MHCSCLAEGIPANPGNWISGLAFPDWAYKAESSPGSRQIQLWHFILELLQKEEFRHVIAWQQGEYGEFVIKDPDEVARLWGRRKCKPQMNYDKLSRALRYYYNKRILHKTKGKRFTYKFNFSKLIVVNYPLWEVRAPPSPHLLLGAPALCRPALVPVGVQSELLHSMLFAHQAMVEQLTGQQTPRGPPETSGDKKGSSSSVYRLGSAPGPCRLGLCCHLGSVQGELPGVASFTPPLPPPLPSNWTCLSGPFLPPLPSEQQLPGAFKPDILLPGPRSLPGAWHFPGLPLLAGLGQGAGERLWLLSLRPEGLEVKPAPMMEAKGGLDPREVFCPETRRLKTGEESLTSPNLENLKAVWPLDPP
Method in brief: as §1

ETS2 = molecular target: T3, ETS2 (Homo sapiens, UniProt P15036 1-469)
T3 sequence: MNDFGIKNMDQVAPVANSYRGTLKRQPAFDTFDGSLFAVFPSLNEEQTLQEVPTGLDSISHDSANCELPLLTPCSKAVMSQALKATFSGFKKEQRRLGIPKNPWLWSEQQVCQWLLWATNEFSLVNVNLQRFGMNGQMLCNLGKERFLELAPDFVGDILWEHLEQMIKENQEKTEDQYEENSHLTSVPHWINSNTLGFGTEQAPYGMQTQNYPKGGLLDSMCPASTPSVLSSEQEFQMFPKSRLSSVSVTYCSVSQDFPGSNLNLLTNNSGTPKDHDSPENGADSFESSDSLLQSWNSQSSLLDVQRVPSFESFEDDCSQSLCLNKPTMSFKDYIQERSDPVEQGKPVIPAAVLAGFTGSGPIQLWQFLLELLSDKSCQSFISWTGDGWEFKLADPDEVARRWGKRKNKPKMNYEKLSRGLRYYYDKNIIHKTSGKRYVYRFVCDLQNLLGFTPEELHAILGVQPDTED
Method in brief: as §1

SPDEF = molecular target: T4, SPDEF (Homo sapiens, UniProt O95238 1-335)
T4 sequence: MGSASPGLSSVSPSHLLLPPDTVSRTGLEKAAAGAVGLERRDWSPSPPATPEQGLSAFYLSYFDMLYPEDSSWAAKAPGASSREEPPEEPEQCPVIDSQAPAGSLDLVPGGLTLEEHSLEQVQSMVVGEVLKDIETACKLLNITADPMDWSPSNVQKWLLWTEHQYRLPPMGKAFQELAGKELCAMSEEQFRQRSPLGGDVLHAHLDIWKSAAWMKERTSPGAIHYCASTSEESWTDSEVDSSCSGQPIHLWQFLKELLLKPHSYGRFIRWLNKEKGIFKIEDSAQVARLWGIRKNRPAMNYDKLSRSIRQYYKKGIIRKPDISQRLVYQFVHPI
Method in brief: as §1

ETV7 = molecular target: T5, ETV7 (Homo sapiens, UniProt Q9Y603 1-341)
T5 sequence: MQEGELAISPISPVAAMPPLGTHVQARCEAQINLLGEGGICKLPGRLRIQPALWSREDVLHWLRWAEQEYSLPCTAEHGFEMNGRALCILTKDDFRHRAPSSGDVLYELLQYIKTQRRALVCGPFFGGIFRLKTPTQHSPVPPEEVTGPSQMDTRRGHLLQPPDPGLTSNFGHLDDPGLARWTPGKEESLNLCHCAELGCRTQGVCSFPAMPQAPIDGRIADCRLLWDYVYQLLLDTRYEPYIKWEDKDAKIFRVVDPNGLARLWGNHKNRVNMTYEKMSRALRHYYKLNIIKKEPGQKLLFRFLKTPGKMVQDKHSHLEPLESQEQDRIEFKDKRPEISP
Method in brief: as §1

ELF5 = molecular target: T6, ELF5 (Homo sapiens, UniProt Q9UKW6-2 1-255)
T6 sequence: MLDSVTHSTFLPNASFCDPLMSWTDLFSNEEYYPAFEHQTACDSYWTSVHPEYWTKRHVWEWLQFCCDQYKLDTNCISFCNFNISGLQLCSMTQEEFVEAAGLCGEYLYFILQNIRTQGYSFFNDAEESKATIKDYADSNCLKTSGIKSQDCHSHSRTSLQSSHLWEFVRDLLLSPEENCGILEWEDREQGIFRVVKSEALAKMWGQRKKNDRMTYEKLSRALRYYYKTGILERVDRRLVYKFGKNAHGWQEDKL
Method in brief: as §1

ETV3 = molecular target: T7, ETV3 (Homo sapiens, UniProt P41162-2 1-143)
T7 sequence: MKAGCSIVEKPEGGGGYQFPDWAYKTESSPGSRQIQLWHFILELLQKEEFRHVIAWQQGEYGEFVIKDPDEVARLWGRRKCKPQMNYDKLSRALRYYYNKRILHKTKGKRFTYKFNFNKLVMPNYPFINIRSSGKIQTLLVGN
Method in brief: as §1

ETV6 = ETV6 (Homo sapiens, UniProt P41212 1-452)
Method in brief: as §1

ETV6, sequence (P41212 whole entry): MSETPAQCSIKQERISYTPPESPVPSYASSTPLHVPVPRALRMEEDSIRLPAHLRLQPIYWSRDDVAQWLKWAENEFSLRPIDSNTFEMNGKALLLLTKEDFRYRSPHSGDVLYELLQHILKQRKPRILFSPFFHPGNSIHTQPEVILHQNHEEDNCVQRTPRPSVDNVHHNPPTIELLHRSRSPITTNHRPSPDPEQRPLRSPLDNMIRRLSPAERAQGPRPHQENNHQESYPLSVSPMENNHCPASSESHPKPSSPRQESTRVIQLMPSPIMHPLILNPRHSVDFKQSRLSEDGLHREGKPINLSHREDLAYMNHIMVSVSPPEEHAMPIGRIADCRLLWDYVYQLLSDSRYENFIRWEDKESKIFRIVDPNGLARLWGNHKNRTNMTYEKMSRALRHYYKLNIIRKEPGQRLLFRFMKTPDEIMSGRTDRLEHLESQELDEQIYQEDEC

Sequence | binding signal (ERF) | binding signal (ETV3L) | binding signal (ETS2) | binding signal (SPDEF) | binding signal (ETV7) | binding signal (ELF5) | binding signal (ETV3) | binding signal (ETV6)
TATTGG | 1.2 fold enrichment (6-mer frequency, TF over GST control) | 1.18 fold enrichment (6-mer frequency, TF over GST control) | 1.23 fold enrichment (6-mer frequency, TF over GST control) | 1.23 fold enrichment (6-mer frequency, TF over GST control) | 1.19 fold enrichment (6-mer frequency, TF over GST control) | 1.1 fold enrichment (6-mer frequency, TF over GST control) | 1.17 fold enrichment (6-mer frequency, TF over GST control) | 1.21 fold enrichment (6-mer frequency, TF over GST control)
CATATT | 1.32 fold enrichment (6-mer frequency, TF over GST control) | 1.29 fold enrichment (6-mer frequency, TF over GST control) | 1.22 fold enrichment (6-mer frequency, TF over GST control) | 1.24 fold enrichment (6-mer frequency, TF over GST control) | 1.19 fold enrichment (6-mer frequency, TF over GST control) | 1.23 fold enrichment (6-mer frequency, TF over GST control) | 1.24 fold enrichment (6-mer frequency, TF over GST control) | 1.25 fold enrichment (6-mer frequency, TF over GST control)
TCTGCG | 1.07 fold enrichment (6-mer frequency, TF over GST control) | 1.23 fold enrichment (6-mer frequency, TF over GST control) | 1.17 fold enrichment (6-mer frequency, TF over GST control) | 1.21 fold enrichment (6-mer frequency, TF over GST control) | 1.09 fold enrichment (6-mer frequency, TF over GST control) | 1.15 fold enrichment (6-mer frequency, TF over GST control) | 1.16 fold enrichment (6-mer frequency, TF over GST control) | 1.14 fold enrichment (6-mer frequency, TF over GST control)
CTCACG | 1.25 fold enrichment (6-mer frequency, TF over GST control) | 1.3 fold enrichment (6-mer frequency, TF over GST control) | 1.4 fold enrichment (6-mer frequency, TF over GST control) | 1.26 fold enrichment (6-mer frequency, TF over GST control) | 1.25 fold enrichment (6-mer frequency, TF over GST control) | 1.26 fold enrichment (6-mer frequency, TF over GST control) | 1.23 fold enrichment (6-mer frequency, TF over GST control) | 1.25 fold enrichment (6-mer frequency, TF over GST control)
TACGAT | 1.07 fold enrichment (6-mer frequency, TF over GST control) | 1.13 fold enrichment (6-mer frequency, TF over GST control) | 1.15 fold enrichment (6-mer frequency, TF over GST control) | 1.11 fold enrichment (6-mer frequency, TF over GST control) | 1.07 fold enrichment (6-mer frequency, TF over GST control) | 1.03 fold enrichment (6-mer frequency, TF over GST control) | 1 fold enrichment (6-mer frequency, TF over GST control) | 1.03 fold enrichment (6-mer frequency, TF over GST control)
CAAAAC | 1.28 fold enrichment (6-mer frequency, TF over GST control) | 1.27 fold enrichment (6-mer frequency, TF over GST control) | 1.27 fold enrichment (6-mer frequency, TF over GST control) | 1.23 fold enrichment (6-mer frequency, TF over GST control) | 1.23 fold enrichment (6-mer frequency, TF over GST control) | 1.25 fold enrichment (6-mer frequency, TF over GST control) | 1.18 fold enrichment (6-mer frequency, TF over GST control) | 1.33 fold enrichment (6-mer frequency, TF over GST control)
CTTCTT | 1.53 fold enrichment (6-mer frequency, TF over GST control) | 1.59 fold enrichment (6-mer frequency, TF over GST control) | 1.35 fold enrichment (6-mer frequency, TF over GST control) | 1.54 fold enrichment (6-mer frequency, TF over GST control) | 1.44 fold enrichment (6-mer frequency, TF over GST control) | 1.65 fold enrichment (6-mer frequency, TF over GST control) | 1.6 fold enrichment (6-mer frequency, TF over GST control) | 1.64 fold enrichment (6-mer frequency, TF over GST control)
GCTCGC | 1.36 fold enrichment (6-mer frequency, TF over GST control) | 1.35 fold enrichment (6-mer frequency, TF over GST control) | 1.45 fold enrichment (6-mer frequency, TF over GST control) | 1.29 fold enrichment (6-mer frequency, TF over GST control) | 1.21 fold enrichment (6-mer frequency, TF over GST control) | 1.31 fold enrichment (6-mer frequency, TF over GST control) | 1.35 fold enrichment (6-mer frequency, TF over GST control) | 1.35 fold enrichment (6-mer frequency, TF over GST control)
TTCGTA | 1.39 fold enrichment (6-mer frequency, TF over GST control) | 1.35 fold enrichment (6-mer frequency, TF over GST control) | 1.36 fold enrichment (6-mer frequency, TF over GST control) | 1.21 fold enrichment (6-mer frequency, TF over GST control) | 1.4 fold enrichment (6-mer frequency, TF over GST control) | 1.3 fold enrichment (6-mer frequency, TF over GST control) | 1.44 fold enrichment (6-mer frequency, TF over GST control) | 1.3 fold enrichment (6-mer frequency, TF over GST control)
TGCTTT | 1.29 fold enrichment (6-mer frequency, TF over GST control) | 1.11 fold enrichment (6-mer frequency, TF over GST control) | 1.07 fold enrichment (6-mer frequency, TF over GST control) | 1.02 fold enrichment (6-mer frequency, TF over GST control) | 1.19 fold enrichment (6-mer frequency, TF over GST control) | 1.15 fold enrichment (6-mer frequency, TF over GST control) | 1.14 fold enrichment (6-mer frequency, TF over GST control) | 1.1 fold enrichment (6-mer frequency, TF over GST control)
TGATGG | 1.27 fold enrichment (6-mer frequency, TF over GST control) | 1.16 fold enrichment (6-mer frequency, TF over GST control) | 1.22 fold enrichment (6-mer frequency, TF over GST control) | 1.09 fold enrichment (6-mer frequency, TF over GST control) | 1.24 fold enrichment (6-mer frequency, TF over GST control) | 1.26 fold enrichment (6-mer frequency, TF over GST control) | 1.2 fold enrichment (6-mer frequency, TF over GST control) | 1.21 fold enrichment (6-mer frequency, TF over GST control)
CTTTCC | 1.82 fold enrichment (6-mer frequency, TF over GST control) | 1.76 fold enrichment (6-mer frequency, TF over GST control) | 2.1 fold enrichment (6-mer frequency, TF over GST control) | 1.96 fold enrichment (6-mer frequency, TF over GST control) | 1.64 fold enrichment (6-mer frequency, TF over GST control) | 2.39 fold enrichment (6-mer frequency, TF over GST control) | 2.12 fold enrichment (6-mer frequency, TF over GST control) | 2.07 fold enrichment (6-mer frequency, TF over GST control)
